For some assays here: Measured potencies and affinities stand elsewhere. Active and inactive are the calls of the source. Unless noted, the rule behind the calls is not given here.
Key:
[1] = antimalarial activity against Dd2 strain (AID 2302;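 active = growth inhibition above 50% at the single 2 µM test dose, taken to imply half-maximal potency below 2 µM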;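 note: 0% = DMSO untreated growth and 100% = chloroquine plus artemisinin killed control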); details: P. falciparum Dd2 in RBCs, LDH growth readout, 72 h; at 2 µM; hits give high values
[2] = HepG2 cytotoxicity, primary screen, cytotoxicity control for P. falciparum antimalarial project, cell-based, ATP luminescence (AID 2303;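 active = inhibition above 50%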;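 note: 0% = DMSO wells and 100% = digitonin-killed cells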); details: HepG2 viability, 24-48 h, at 10 µM, hits give high values
[3] = biological target: L-lactate dehydrogenase (Plasmodium falciparum (isolate CDC / Honduras)) (UniProt Q27743); experiment: PfLDH activity inhibition – cell lysate, 3D7 strain, counter-screen for P. falciparum growth inhibition project (AID 2304);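 note: 0% = vehicle and 100% = reference inhibitor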; details: P. falciparum 3D7 crude extract, LDH APAD/NBT absorbance; at 2 µM; hits give high values
Chain of L-lactate dehydrogenase (Plasmodium falciparum (isolate CDC / Honduras)) (Q27743 whole entry, looked up): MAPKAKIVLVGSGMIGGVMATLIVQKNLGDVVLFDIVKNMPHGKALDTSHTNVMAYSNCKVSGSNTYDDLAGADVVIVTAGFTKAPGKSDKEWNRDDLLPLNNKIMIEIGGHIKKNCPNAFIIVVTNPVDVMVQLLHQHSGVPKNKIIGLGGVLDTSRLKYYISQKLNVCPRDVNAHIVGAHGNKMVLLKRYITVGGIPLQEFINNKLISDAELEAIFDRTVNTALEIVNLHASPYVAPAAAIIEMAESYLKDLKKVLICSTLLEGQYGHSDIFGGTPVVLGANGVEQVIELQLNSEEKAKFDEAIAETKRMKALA

[4] = inhibition of 3D7 malaria parasite growth – strain 3D7 (AID 2306);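 note: 0% = DMSO wells and 100% = chloroquine plus artemisinin control wells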; details: P. falciparum 3D7 erythrocytic growth, LDH absorbance, 72 h; at 2 µM; hits give high values
[5] = biological target: Calcium-dependent protein kinase 1 (Plasmodium falciparum (isolate 3D7)) (UniProt P62344); experiment: PfCDPK1 kinase inhibitors, biochemical, TCAMS library (AID 1159585; cut-off not given, nearly all actives have IC50 up to about 0.98 µM;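 note: inhibitors leave more ATP so luminescence rises with inhibition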); details: recombinant PfCDPK1, Kinase-Glo ATP depletion luminescence
Chain of Calcium-dependent protein kinase 1 (Plasmodium falciparum (isolate 3D7)) (P62344 whole entry, looked up): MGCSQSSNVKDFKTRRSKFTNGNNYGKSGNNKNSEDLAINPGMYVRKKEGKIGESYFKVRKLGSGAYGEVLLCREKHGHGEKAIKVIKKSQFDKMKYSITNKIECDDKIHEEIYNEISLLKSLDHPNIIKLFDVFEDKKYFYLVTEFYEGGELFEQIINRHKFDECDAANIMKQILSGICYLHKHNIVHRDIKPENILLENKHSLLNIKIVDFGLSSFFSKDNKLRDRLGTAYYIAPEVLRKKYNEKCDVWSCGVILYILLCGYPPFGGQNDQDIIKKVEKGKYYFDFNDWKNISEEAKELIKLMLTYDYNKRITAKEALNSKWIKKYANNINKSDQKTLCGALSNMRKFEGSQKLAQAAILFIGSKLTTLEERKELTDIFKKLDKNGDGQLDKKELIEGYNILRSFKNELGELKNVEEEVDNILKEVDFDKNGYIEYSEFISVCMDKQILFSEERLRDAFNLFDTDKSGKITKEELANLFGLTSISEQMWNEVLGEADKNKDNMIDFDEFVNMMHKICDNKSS

[6] = biological target: Plasmodium falciparum protein kinase 6 (PK6, PF3D7_1337100) (UniProt Q8IDW1); experiment: PfPK6 kinase inhibitors, biochemical, TCAMS library (AID 1159586); details: recombinant PfPK6, Kinase-Glo ATP depletion luminescence
Chain of Plasmodium falciparum protein kinase 6 (PK6, PF3D7_1337100) (Q8IDW1 1-305): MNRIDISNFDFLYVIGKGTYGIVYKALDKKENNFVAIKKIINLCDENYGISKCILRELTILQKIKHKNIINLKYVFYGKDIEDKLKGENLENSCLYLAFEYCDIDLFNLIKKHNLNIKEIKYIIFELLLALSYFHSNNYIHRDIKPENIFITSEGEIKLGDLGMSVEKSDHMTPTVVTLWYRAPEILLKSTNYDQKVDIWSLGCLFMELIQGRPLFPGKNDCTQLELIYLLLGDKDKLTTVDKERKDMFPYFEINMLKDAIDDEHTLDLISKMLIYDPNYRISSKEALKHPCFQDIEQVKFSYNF

[7] = biological target: Protein kinase 7 (PK7), Plasmodium falciparum 3D7 (PF3D7_0213400) (UniProt Q7YTF7); experiment: inhibition of Plasmodium PK7 catalytic activity – biochemical, TCAMS antimalarial set, Kinase-Glo luminescence (AID 1159587); details: recombinant PfPK7, Kinase-Glo ATP depletion luminescence
Chain of Protein kinase 7 (PK7), Plasmodium falciparum 3D7 (PF3D7_0213400) (Q7YTF7 1-343): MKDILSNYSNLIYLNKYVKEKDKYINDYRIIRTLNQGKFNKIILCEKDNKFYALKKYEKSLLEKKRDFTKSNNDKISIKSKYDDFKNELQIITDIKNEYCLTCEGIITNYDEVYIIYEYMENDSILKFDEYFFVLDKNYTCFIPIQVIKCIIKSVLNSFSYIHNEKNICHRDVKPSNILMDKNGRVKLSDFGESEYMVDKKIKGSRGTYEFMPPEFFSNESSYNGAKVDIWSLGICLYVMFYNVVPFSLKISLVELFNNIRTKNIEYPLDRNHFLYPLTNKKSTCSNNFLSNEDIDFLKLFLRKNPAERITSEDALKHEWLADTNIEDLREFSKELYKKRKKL

[8] = biological target: Calcium-dependent protein kinase 4 (Plasmodium falciparum (isolate 3D7)) (UniProt Q8IBS5); experiment: PfCDPK4 kinase inhibitors, biochemical, TCAMS library (AID 1159588; cut-off not given, nearly all actives have IC50 up to about 0.91 µM); details: recombinant PfCDPK4, Kinase-Glo ATP depletion luminescence
Chain of Calcium-dependent protein kinase 4 (Plasmodium falciparum (isolate 3D7)) (Q8IBS5 whole entry, looked up): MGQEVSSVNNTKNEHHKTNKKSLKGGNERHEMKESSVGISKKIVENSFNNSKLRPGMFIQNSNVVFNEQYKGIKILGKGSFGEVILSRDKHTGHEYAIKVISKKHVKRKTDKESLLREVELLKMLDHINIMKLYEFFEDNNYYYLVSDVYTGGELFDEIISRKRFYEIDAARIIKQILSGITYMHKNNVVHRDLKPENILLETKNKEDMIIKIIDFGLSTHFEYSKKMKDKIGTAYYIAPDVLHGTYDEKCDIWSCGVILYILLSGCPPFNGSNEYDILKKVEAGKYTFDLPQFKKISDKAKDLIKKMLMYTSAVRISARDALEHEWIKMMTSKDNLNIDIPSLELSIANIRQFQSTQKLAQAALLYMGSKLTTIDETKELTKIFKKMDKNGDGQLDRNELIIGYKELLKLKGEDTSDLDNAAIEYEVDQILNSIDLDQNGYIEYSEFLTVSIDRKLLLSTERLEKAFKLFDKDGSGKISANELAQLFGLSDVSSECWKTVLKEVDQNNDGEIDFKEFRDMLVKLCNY

COc1ccc2c(c1)CC1CN(CCCCNC(=O)c3ccc(NC(=O)c4cc(Cl)cc(Cl)c4)cc3)CCN1C2 (stereo unspecified)
inactive: inhibition [2] 7% | inhibition [3] 1% | outcome [5] | outcome [6] | outcome [7] | outcome [8]
active: growth inhibition [1] 57% | growth inhibition [4] 101%

CN1CCN(c2cc3c(cc2Cl)CCN3C(=O)Cc2ccc(Cl)c(NC(=O)Nc3cccc(C#N)c3)c2)CC1
inactive: growth inhibition [1] 40% | inhibition [2] -1% | inhibition [3] -1% | outcome [5] | outcome [6] | outcome [7] | outcome [8]
active: growth inhibition [4] 99%

O=C(/C=C/c1ccc(Cl)c(Cl)c1)NCCCCCN1CCC(C(=O)Nc2ccc(F)c(Cl)c2)CC1
inactive: growth inhibition [1] -3% | inhibition [2] 25% | inhibition [3] 2% | outcome [5] | outcome [6] | outcome [7] | outcome [8]
active: growth inhibition [4] 100%

Cc1cc(N2CCOCC2)nc(Nc2ccc(NC(=O)c3cccc4ccccc34)cc2)n1
inactive: growth inhibition [1] 11% | inhibition [2] 44% | inhibition [3] -1% | outcome [5] | outcome [6] | outcome [7] | outcome [8]
active: growth inhibition [4] 95%

COc1ccccc1-n1c(-c2ccc3ccccc3c2)csc1=NC(=O)c1ccccc1
inactive: inhibition [2] -6% | inhibition [3] -1% | outcome [5] | outcome [6] | outcome [7] | outcome [8]
active: growth inhibition [1] 79% | growth inhibition [4] 93%

C=CCn1c(Cc2ccccc2)nnc1Sc1ccc(C#N)c([N+](=O)[O-])c1
active: growth inhibition [4] 86%
inactive: growth inhibition [1] 43% | inhibition [2] 7% | inhibition [3] 2% | outcome [5] | outcome [6] | outcome [7] | outcome [8]

O=C(c1cnn(-c2ccccc2)c1C(F)(F)F)N1CCN(c2ccnc3cc(Cl)ccc23)CC1
active: growth inhibition [1] 94% | growth inhibition [4] 89%
inactive: inhibition [2] 34% | inhibition [3] 6% | outcome [5] | outcome [6] | outcome [7] | outcome [8]

COc1cc2c(cc1C(F)(F)F)N(C(=O)Nc1cccc(-c3ccc(CN(C)C)cc3)c1)CC2
active: growth inhibition [1] 93% | inhibition [2] 95% | growth inhibition [4] 101%
inactive: inhibition [3] 1% | outcome [5] | outcome [6] | outcome [7] | outcome [8]

Cc1cc(NC(=O)c2cc(Br)ccc2Cl)n(-c2nc(C)c(C)c(=O)[nH]2)n1
inactive: inhibition [3] -2% | outcome [5] | outcome [6] | outcome [7] | outcome [8]
active: growth inhibition [1] 83% | inhibition [2] 54% | growth inhibition [4] 91%

COc1ccc2nccc(NN=Cc3ccncc3)c2c1
inactive: inhibition [2] 4% | inhibition [3] -3% | outcome [5] | outcome [6] | outcome [7] | outcome [8]
active: growth inhibition [1] 95% | growth inhibition [4] 99%

CC(C)S(=O)(=O)N1CCN(Cc2ccc3c(c2)nc(NC(=O)c2ccsc2)n3C[C@H](O)c2ccccc2)CC1
active: growth inhibition [1] 72% | inhibition [2] 56% | growth inhibition [4] 91%
inactive: inhibition [3] 0% | outcome [5] | outcome [6] | outcome [7] | outcome [8]

COc1ccc(CN2CCCN(Cc3ccc(C(=O)Nc4ccc(Cl)cc4)cc3)CC2)cc1
active: growth inhibition [4] 91%
inactive: growth inhibition [1] 3% | inhibition [2] 46% | inhibition [3] 0% | outcome [5] | outcome [6] | outcome [7] | outcome [8]

O=C(C=Cc1ccc(-c2nc3ccccc3[nH]2)cc1)NC1CCN(Cc2ccccc2)CC1
inactive: inhibition [2] 15% | inhibition [3] 3% | outcome [5] | outcome [6] | outcome [7] | outcome [8]
active: growth inhibition [1] 88% | growth inhibition [4] 99%

FC(F)(F)c1cccc2c(NN=Cc3ccccc3)ccnc12
inactive: inhibition [2] 10% | inhibition [3] -4% | outcome [5] | outcome [6] | outcome [7] | outcome [8]
active: growth inhibition [1] 90% | growth inhibition [4] 101%

Oc1cccc(/C=N/Nc2ccnc3cc(Cl)ccc23)c1
inactive: inhibition [2] -9% | inhibition [3] 0% | outcome [5] | outcome [6] | outcome [7] | outcome [8]
active: growth inhibition [1] 95% | growth inhibition [4] 104%

O=c1c2ccc(F)cc2sn1-c1ccc(Cl)cc1
inactive: growth inhibition [1] 11% | inhibition [2] 8% | inhibition [3] -2% | outcome [5] | outcome [6] | outcome [7] | outcome [8]
active: growth inhibition [4] 98%

O=C(Nc1ccc(C2=NC3CCCCC3N2)cc1)Nc1ccc(C2=NC3CCCCC3N2)cc1 (stereo unspecified)
active: growth inhibition [1] 76% | growth inhibition [4] 88%
inactive: inhibition [2] 7% | inhibition [3] 0% | outcome [5] | outcome [6] | outcome [7] | outcome [8]

COc1ccccc1CNC(=O)c1cc(C2CC2)nc2c1cnn2C(C)C
active: growth inhibition [1] 92% | growth inhibition [4] 94%
inactive: inhibition [2] 47% | inhibition [3] 5% | outcome [5] | outcome [6] | outcome [7] | outcome [8]

COc1cc2nc(NCCC(C)C)n3nc(-c4ccccc4)nc3c2cc1OC
active: growth inhibition [1] 97% | growth inhibition [4] 94%
inactive: inhibition [2] -7% | inhibition [3] 4% | outcome [5] | outcome [6] | outcome [7] | outcome [8]

Cc1cccc2[nH]c(-c3cccc(-c4cccc(NC(=O)NCc5ccccc5)c4)c3)nc12
inactive: growth inhibition [1] 27% | inhibition [2] 12% | inhibition [3] 5% | outcome [5] | outcome [6] | outcome [7] | outcome [8]
active: growth inhibition [4] 94%

COc1cccc2cc(C(=O)N[C@@H](CC(C)C)C(=O)NC(/C=N/NC(=O)c3ccccc3)CCc3ccccc3)oc12 (stereo partly specified)
active: growth inhibition [1] 73% | growth inhibition [4] 88%
inactive: inhibition [2] 8% | inhibition [3] -3% | outcome [5] | outcome [6] | outcome [7] | outcome [8]

CC1(C)N=C(N)N=C(N)N1OCc1cc(Cl)cc2c1OCOC2
active: growth inhibition [1] 64% | inhibition [2] 65% | growth inhibition [4] 95%
inactive: inhibition [3] -1% | outcome [5] | outcome [6] | outcome [7] | outcome [8]

N#Cc1ccc(CN2CCC(Oc3ccc(NC(=O)c4cccs4)cc3)C2)cc1 (stereo unspecified)
active: growth inhibition [1] 65% | growth inhibition [4] 82%
inactive: inhibition [2] 5% | inhibition [3] 1% | outcome [5] | outcome [6] | outcome [7] | outcome [8]

CC(C)CC(NC(=O)c1cc2ccccc2s1)C(=O)N1CCCCCC1c1ccc(C(C)(C)C)cc1 (stereo unspecified)
active: growth inhibition [4] 91%
inactive: growth inhibition [1] 39% | inhibition [2] 23% | inhibition [3] -2% | outcome [5] | outcome [6] | outcome [7] | outcome [8]

O=C(CSc1nc2ccccc2c(=O)n1C1CC1)Nc1cc(C(F)(F)F)ccc1Cl
inactive: inhibition [2] 5% | inhibition [3] 2% | outcome [5] | outcome [6] | outcome [7] | outcome [8]
active: growth inhibition [1] 96% | growth inhibition [4] 97%

Cc1cccc2[nH]c(-c3ccc(-c4cccc(CNCc5ccc(CN)cc5)c4)s3)nc12
inactive: growth inhibition [1] 48% | inhibition [2] 11% | inhibition [3] -2% | outcome [5] | outcome [6] | outcome [7] | outcome [8]
active: growth inhibition [4] 99%

O=C(NC1CCN(Cc2ccccc2)CC1)c1ccc(-c2nc3cc(Cl)c(Cl)cc3[nH]2)c(F)c1
inactive: inhibition [2] 4% | inhibition [3] -2% | outcome [5] | outcome [6] | outcome [7] | outcome [8]
active: growth inhibition [1] 83% | growth inhibition [4] 101%

O=C(/C=C/C=C/c1ccc(Cl)c(Cl)c1)NCCCCCN1CCCC2CCCCC21 (stereo unspecified)
active: growth inhibition [4] 91%
inactive: growth inhibition [1] 48% | inhibition [2] 41% | inhibition [3] -5% | outcome [5] | outcome [6] | outcome [7] | outcome [8]

COc1ccc2c(-c3ccccc3)noc2c1
inactive: growth inhibition [1] 34% | inhibition [2] -4% | inhibition [3] -2% | outcome [5] | outcome [6] | outcome [7] | outcome [8]
active: growth inhibition [4] 98%

COc1ccccc1C1CC(c2ccc(C)cc2)=NN1C(=O)c1ccccc1 (stereo unspecified)
inactive: growth inhibition [1] 45% | inhibition [2] 37% | inhibition [3] -5% | outcome [5] | outcome [6] | outcome [7] | outcome [8]
active: growth inhibition [4] 98%

Cn1cncc1CCN(Cc1ccc(-c2ccc(C(F)(F)F)cc2)cc1)C(=O)Cn1c(CCc2cccc(F)c2F)cc(=O)c2cccnc21
inactive: inhibition [2] 44% | inhibition [3] -2% | outcome [5] | outcome [6] | outcome [7] | outcome [8]
active: growth inhibition [1] 97% | growth inhibition [4] 100%

CCc1c[nH]c2c(N3CCCS3(=O)=O)cc(C(=O)N[C@@H](Cc3ccccc3)[C@H](O)CNC(C)(C)c3cccc(C(F)(F)F)c3)cc12
active: growth inhibition [1] 99% | growth inhibition [4] 97%
inactive: inhibition [2] 20% | inhibition [3] 2% | outcome [5] | outcome [6] | outcome [7] | outcome [8]

O=C(Nc1ccc(OC2CCN(Cc3ccccc3)CC2)c(Cl)c1)c1cccs1
active: growth inhibition [1] 95% | growth inhibition [4] 96%
inactive: inhibition [2] 2% | inhibition [3] 4% | outcome [5] | outcome [6] | outcome [7] | outcome [8]

Cc1ccc2c(c1)NC[C@@]21CCN(C[C@@H](O)C2CCN(c3cc(C#N)ccn3)CC2)C[C@@H]1C
active: growth inhibition [1] 79% | growth inhibition [4] 90%
inactive: inhibition [2] 28% | inhibition [3] -2% | outcome [5] | outcome [6] | outcome [7] | outcome [8]

CCN(CC)CCNC(=O)/C(=C/C=C/c1cc2cc(Cl)c(Cl)cc2[nH]1)OC
inactive: growth inhibition [1] 31% | inhibition [2] 30% | inhibition [3] -4% | outcome [5] | outcome [6] | outcome [7] | outcome [8]
active: growth inhibition [4] 88%

Cc1cnc(N2CCN(CCCN3CCCC3)CC2)nc1Oc1ccc(-n2ccnc2)cc1
active: growth inhibition [1] 82% | growth inhibition [4] 99%
inactive: inhibition [2] 12% | inhibition [3] 4% | outcome [5] | outcome [6] | outcome [7] | outcome [8]

COc1ccc(-c2nonc2NC(=O)c2cccc(C)c2)cc1OC
active: growth inhibition [4] 97%
inactive: growth inhibition [1] 8% | inhibition [2] 24% | inhibition [3] -1% | outcome [5] | outcome [6] | outcome [7] | outcome [8]
